Measurements taken from PubChem BioAssay AID1159580 (chemical genetic matrix, 2015).
Where “and” joins values, the source holds several entries; their conditions need not be identical. Equal entries are not always repeated. The whole screen tested about 5,500 compounds, of which about 2,000 (36%) were called active. Roughly 18% stayed inconclusive and do not appear here. Cut-off read from the data, not from the text of the source: active = normalized growth mostly below about 0.91 (no sharp cut-off); inconclusive = no clear call, values can overlap the other calls; inactive = mostly above about 0.92. This is one part of the list.

Experiment: chemical genetic growth profiling, strain panel (AID 1159580);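 note: tested at 20 µM; growth read once vehicle control cultures reached saturation at 30 °C; 1 = growth at the plate median or of vehicle wells; lower values mean less growth of the strain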
Settings: S. cerevisiae deletion strains, growth OD

Measured: normalized growth

COc1ccc2c(c1)c(CC(=O)O)c(C)n2C(=O)c1ccc(Cl)cc1
inactive: locus YAL013W, strain DEP1, active compounds read low 1.01 | locus YAL021C, strain ccr4, active compounds read low 0.987 | locus YAL026C, strain drs2, active compounds read low 0.974 | locus YAL030W, strain snc1, active compounds read low 0.988 | locus YAL040C, strain CLN3, active compounds read low 0.997 | locus YBL061C, strain skt5, active compounds read low 0.959 | locus YBR009C, strain hhf1, active compounds read low 0.931 | locus YBR021W, strain FUR4, active compounds read low 1 | locus YBR023C, strain chs3, active compounds read low 0.969 | locus YBR171W, strain sec66, active compounds read low 0.967 | locus YBR229C, strain ROT2, active compounds read low 1 | locus YBR231C, strain swc5, active compounds read low 0.972 | locus YBR279W, strain paf1, active compounds read low 0.988 | locus YCL011C, strain gbp2, active compounds read low 0.921 | locus YCL016C, strain dcc1, active compounds read low 0.919 | locus YCL029C, strain bik1, active compounds read low 0.988 | locus YCL061C, strain MRC1 (second series), active compounds read low 1.01 | locus YCL061C, strain MRC1, active compounds read low 0.96 | locus YCL069W, strain vba3, active compounds read low 0.986 | locus YCR088W, strain abp1, active compounds read low 0.99 | locus YDL005C, strain med2, active compounds read low 0.973 | locus YDL035C, strain GPR1, active compounds read low 1.02 | locus YDL040C, strain nat1, active compounds read low 0.991 | locus YDL074C, strain BRE1, active compounds read low 1.02 | locus YDL101C, strain DUN1, active compounds read low 1.01 | locus YDL185W, strain tfp1, active compounds read low 0.973 | locus YDL192W, strain arf1, active compounds read low 0.998 | locus YDR001C, strain nth1, active compounds read low 0.978 | locus YDR069C, strain doa4, active compounds read low 1.01 | locus YDR101C, strain arx1, active compounds read low 1.02 | locus YDR137W, strain rgp1, active compounds read low 0.95 | locus YDR159W, strain sac3, active compounds read low 1.01 | locus YDR162C, strain NBP2, active compounds read low 0.995 | locus YDR195W, strain ref2 1.02 | locus YDR297W, strain sur2, active compounds read low 1.01 | locus YDR318W, strain mcm21, active compounds read low 0.979 | locus YDR334W, strain swr1, active compounds read low 0.981 | locus YDR335W, strain msn5, active compounds read low 0.991 | locus YDR363W, strain ESC2, active compounds read low 0.996 | locus YDR388W, active compounds read low 0.982 | locus YDR392W, strain spt3, active compounds read low 0.885 | locus YDR502C, strain sam2, active compounds read low 0.981 | locus YEL003W, strain gim4, active compounds read low 1 | locus YEL037C, strain rad23, active compounds read low 0.961 | locus YEL061C, strain CIN8 (second series), active compounds read low 0.979 | locus YEL061C, strain CIN8, active compounds read low 1 | locus YER002W, strain NOP16, active compounds read low 1.02 | locus YER015W, strain faa2, active compounds read low 0.976 | locus YER016W, strain bim1, active compounds read low 0.989 | locus YER110C, active compounds read low 0.986 | locus YER111C, strain swi4, active compounds read low 0.98 | locus YER155C, strain BEM2 (second series), active compounds read low 0.874 | locus YER155C, strain BEM2, active compounds read low 0.989 | locus YER167W, strain BCK2, active compounds read low 0.995 | locus YFR010W, strain ubp6, active compounds read low 0.975 | locus YGL078C, strain dbp3, active compounds read low 0.978 | locus YGL086W, strain mad1, active compounds read low 0.995 | locus YGL167C, strain pmr1, active compounds read low 0.983 | locus YGL173C, strain kem1, active compounds read low 0.985 | locus YGL227W, strain vid30, active compounds read low 0.976 | locus YGL240W, strain doc1, active compounds read low 1.01 | locus YGL248W, strain PDE1, active compounds read low 1.01 | locus YGL253W, strain hxk2, active compounds read low 0.993 | locus YGR135W, strain pre9, active compounds read low 0.963 | locus YGR252W, strain gcn5, active compounds read low 0.94 | locus YHR013C, strain ard1, active compounds read low 0.968 | locus YHR027C, strain rpn1, active compounds read low 0.981 | locus YHR030C, strain SLT2, active compounds read low 1.01 and 0.952 | locus YHR079C, strain IRE1 (second series), active compounds read low 0.987 | locus YHR079C, strain IRE1, active compounds read low 0.96 | locus YHR094C, strain hxt1, active compounds read low 0.975 | locus YHR129C, strain ARP1, active compounds read low 1.01 | locus YHR142W, strain chs7, active compounds read low 0.912 | locus YHR200W, strain rpn10, active compounds read low 0.99 | locus YIL066C, strain RNR3, active compounds read low 1 | locus YIL073C, strain SPO22, active compounds read low 0.987 | locus YIL125W, strain kgd1, active compounds read low 0.945 | locus YIR030C, strain dcg1, active compounds read low 0.986 | locus YJL092W, strain hpr5, active compounds read low 0.92 | locus YJL095W, strain BCK1 (second series), active compounds read low 0.996 | locus YJL095W, strain BCK1, active compounds read low 1 and 0.969 | locus YJL115W, strain asf1, active compounds read low 0.969 | locus YJL129C, strain trk1, active compounds read low 0.909 | locus YJL134W, strain LCB3, active compounds read low 0.997 | locus YJL154C, strain vps35, active compounds read low 0.989 | locus YJL164C, strain tpk1, active compounds read low 0.976 | locus YJL166W, strain qcr8, active compounds read low 0.977 | locus YJL168C, strain set2, active compounds read low 0.979 | locus YJL187C, strain SWE1 (second series), active compounds read low 1 | locus YJL187C, strain SWE1, active compounds read low 0.991 | locus YJR043C, strain POL32, active compounds read low 1.02 | locus YJR066W, strain TOR1, active compounds read low 0.911
